Compounds without any hit were thinned out: in the full panel of roughly 83,000, 20% have a hit.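 How to read the values: 0–100, growth inhibition (40 = 60% inhibited); 0, no net growth; -100 to 0, cell death (-40 = 40% of starting cells died; -100 = all dead).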 Active and inactive are the calls of the source. Rule for the calls: active = growth percent below 10; inactive = the rest.
Columns and labels:
Assay in all cases: NCI-60 one-dose screen, 48 h (100 = growth as untreated, 0 = no growth, -100 = all killed)
Settings in all cases: 10 µM unless noted
NCI-H23 lung = test system: NCI-H23 lung
NCI-H322M lung = test system: NCI-H322M lung
HOP-62 NSCLC = test system: HOP-62 NSCLC
NCI-H460 lung = test system: NCI-H460 lung
HOP-92 NSCLC = test system: HOP-92 NSCLC
NCI-H522 lung = test system: NCI-H522 lung
786-0 renal = test system: 786-0 renal
COLO 205 colon = test system: COLO 205 colon
DU-145 prostate = test system: DU-145 prostate
K-562 leukemia = test system: K-562 leukemia
MALME-3M melanoma = test system: MALME-3M melanoma
MDA-MB-231 breast = test system: MDA-MB-231 breast
RXF 393 renal = test system: RXF 393 renal
SF-268 CNS = test system: SF-268 CNS
SF-295 CNS = test system: SF-295 CNS
SF-539 CNS = test system: SF-539 CNS
UACC-257 melanoma = test system: UACC-257 melanoma
M14 melanoma = test system: M14 melanoma
HCT-15 colon = test system: HCT-15 colon
A549/ATCC NSCLC = test system: A549/ATCC NSCLC

Measured: growth

Cc1ccc(Cc2cnc(NC(=O)CN3C(=O)/C(=C\c4ccccc4)SC3=S)s2)cc1
inactive: NCI-H23 lung 103% | NCI-H322M lung 109% | HOP-62 NSCLC 109% | NCI-H460 lung 103% | HOP-92 NSCLC 113% | NCI-H522 lung 94.7% | 786-0 renal 105% | COLO 205 colon 116% | DU-145 prostate 111% | K-562 leukemia 101% | MALME-3M melanoma 104% | MDA-MB-231 breast 108% | RXF 393 renal 113% | SF-268 CNS 101% | SF-295 CNS 101% | SF-539 CNS 100% | UACC-257 melanoma 107% | M14 melanoma 107% | HCT-15 colon 103%

CNCCNc1nc2ccccc2c2c(=O)c3cccc(C)c3sc12
inactive: NCI-H23 lung 58.2% | NCI-H322M lung 40.9% | HOP-62 NSCLC 25.6% | HOP-92 NSCLC 44% | NCI-H522 lung 27.8% | A549/ATCC NSCLC 35.7% | 786-0 renal 57.3% | DU-145 prostate 27.8% | RXF 393 renal 50.8% | SF-268 CNS 53.7% | SF-295 CNS 76% | SF-539 CNS 52.4% | UACC-257 melanoma 82%
active: NCI-H460 lung 9.45% | K-562 leukemia -52.5% | MALME-3M melanoma -11.3% | MDA-MB-231 breast -18% | M14 melanoma -40.9% | HCT-15 colon -21.3%

CCCCN1CCN(c2ccc3nc(-c4ccc5nc(-c6ccc(OCC)cc6)[nH]c5c4)[nH]c3c2)CC1
active: K-562 leukemia -29.1%
inactive: NCI-H23 lung 64.1% | NCI-H322M lung 82.4% | HOP-62 NSCLC 46.2% | NCI-H460 lung 75.9% | HOP-92 NSCLC 95.9% | NCI-H522 lung 68.8% | A549/ATCC NSCLC 86.5% | 786-0 renal 75.3% | DU-145 prostate 68.7% | MALME-3M melanoma 36% | MDA-MB-231 breast 111% | RXF 393 renal 36.9% | SF-268 CNS 77.1% | SF-295 CNS 48.7% | SF-539 CNS 67.9% | UACC-257 melanoma 68.2% | M14 melanoma 32.7% | HCT-15 colon 16.6%

O=c1c2cccc(F)c2sc2c(N3CCNCC3)nc3ccccc3c12
active: NCI-H460 lung -77.2% | K-562 leukemia -42.1% | UACC-257 melanoma 8.99% | M14 melanoma -27.4% | HCT-15 colon 5.87%
inactive: NCI-H23 lung 51% | NCI-H322M lung 37.9% | HOP-62 NSCLC 37.2% | HOP-92 NSCLC 35.3% | NCI-H522 lung 48.6% | A549/ATCC NSCLC 21.8% | 786-0 renal 37% | DU-145 prostate 22.3% | MALME-3M melanoma 53.5% | MDA-MB-231 breast 34.6% | RXF 393 renal 42.4% | SF-268 CNS 41.4% | SF-295 CNS 74.6% | SF-539 CNS 48.9%

COc1cc(C2C3=C(COC3=O)N(CCO)c3cc4c(cc32)OCCO4)cc(OC)c1O (configuration not stated)
active: NCI-H460 lung -3.84% | NCI-H522 lung -23.4% | DU-145 prostate -8.77% | RXF 393 renal -45.7% | SF-295 CNS 2.74% | SF-539 CNS -31.2% | M14 melanoma -22.4%
inactive: NCI-H23 lung 35.8% | NCI-H322M lung 51.6% | HOP-62 NSCLC 32.9% | HOP-92 NSCLC 85.3% | 786-0 renal 19.8% | COLO 205 colon 18.2% | K-562 leukemia 12.5% | MALME-3M melanoma 64.7% | MDA-MB-231 breast 27.7% | SF-268 CNS 46% | UACC-257 melanoma 46.2% | HCT-15 colon 49.4%

COc1cc(C2CC(c3ccc(Nc4nc(NCCO)nc(N5CCOCC5)n4)cc3)=NN2c2cc(Cl)cc(Cl)c2)cc(OC)c1OC (configuration not stated)
inactive: NCI-H23 lung 56.7% | NCI-H322M lung 72.6% | HOP-62 NSCLC 67.2% | NCI-H460 lung 22.2% | HOP-92 NSCLC 32.7% | NCI-H522 lung 66% | A549/ATCC NSCLC 36.6% | 786-0 renal 12.5% | DU-145 prostate 67.5% | K-562 leukemia 21.9% | MALME-3M melanoma 77.6% | MDA-MB-231 breast 49.2% | SF-268 CNS 49.4% | SF-295 CNS 50.1% | SF-539 CNS 41.4% | UACC-257 melanoma 80.2% | M14 melanoma 64.9% | HCT-15 colon 31.5%
active: RXF 393 renal 5.08%

O=C(/C=C/c1ccc(F)cc1)c1ccc(Nc2nc(NCCO)nc(Nc3ccc(Cl)cc3)n2)cc1
inactive: NCI-H23 lung 89.1% | NCI-H322M lung 93.1% | HOP-62 NSCLC 80.8% | NCI-H460 lung 61.6% | HOP-92 NSCLC 87.8% | NCI-H522 lung 81.1% | A549/ATCC NSCLC 51.1% | 786-0 renal 69.8% | DU-145 prostate 84.6% | K-562 leukemia 45.4% | MALME-3M melanoma 96.6% | MDA-MB-231 breast 71.9% | RXF 393 renal 51.2% | SF-268 CNS 71.9% | SF-295 CNS 91% | SF-539 CNS 74.4% | UACC-257 melanoma 99.5% | M14 melanoma 83.3% | HCT-15 colon 26.7%

Cc1cccc2c(=O)c3c(sc12)c(NCCCNCCO)nc1ccccc13
active: K-562 leukemia -51.3% | MDA-MB-231 breast -1.61% | HCT-15 colon 0.41%
inactive: NCI-H23 lung 55% | NCI-H322M lung 63.3% | HOP-62 NSCLC 41.6% | NCI-H460 lung 19.3% | HOP-92 NSCLC 29.4% | NCI-H522 lung 58.6% | A549/ATCC NSCLC 39.4% | 786-0 renal 52.8% | DU-145 prostate 35% | MALME-3M melanoma 26.9% | RXF 393 renal 43.3% | SF-268 CNS 52.1% | SF-295 CNS 74.7% | SF-539 CNS 59.4% | UACC-257 melanoma 91.6% | M14 melanoma 35.1%
